# Test results: paper PMC11062922 (Nature Chemical Biology, 2023)
# Like-named read-outs stand apart in the source and are kept apart here.
# How the values were obtained:
# Parameters in all cases: species or system human, MV4-11 + K-562 + COLO205 + SK-N-BE2 + OVCAR-8
# CSNK1D = conditions: read-out: apparent Kd, n = 1
# AURKA = conditions: read-out: apparent Kd, n = 1
# BCR = conditions: read-out: apparent Kd, n = 1
# MAPK10 = conditions: read-out: apparent Kd, n = 1
# MAPK9 = conditions: read-out: apparent Kd, n = 1
# PRKAG2 = conditions: read-out: apparent Kd, n = 1
# RPS6KA4 = conditions: read-out: apparent Kd, n = 1
# STK4 = conditions: read-out: apparent Kd, n = 1
# TNK1 = conditions: read-out: apparent Kd, n = 1
# TNK2 = conditions: read-out: apparent Kd, n = 1
# CAMKK2 = conditions: read-out: apparent Kd, n = 1
# CHEK1 = conditions: read-out: apparent Kd, n = 1
# EPHA4 = conditions: read-out: apparent Kd, n = 1
# EPHA5 = conditions: read-out: apparent Kd, n = 1
# EPHB2 = conditions: read-out: apparent Kd, n = 1
# EPHB4 = conditions: read-out: apparent Kd, n = 1
# PRKACA = conditions: read-out: apparent Kd; compound concentrations:100 nM and 1000 nM (sheet 'Samples'); n = 1
# PRKACB = conditions: read-out: apparent Kd, n = 1
# MARK3 = conditions: read-out: apparent Kd, n = 1
# CDK16 = conditions: read-out: apparent Kd; compound concentrations: 100 nM and 1000 nM (sheet 'Samples'), CATDS: 6.29330119004379E-3; n = 1
# [1] = compound concentrations:100 nM and 1000 nM (sheet 'Samples')
smiles,measurement,setting,value
Cc1cccc2c(-c3ccncn3)c(-c3ccc(F)cc3)nn12 [GW515532X],potency estimated from few doses,"CSNK1D; compound concentrations: 100 nM and 1000 nM (sheet 'Samples'), CATDS: 0.213897093745788",1920 nM
CNC(=O)c1ccccc1Nc1nc(Nc2ccc(N3CCOCC3)cc2)ncc1Cl.Cl [GSK1576028A],potency estimated from few doses,AURKA; [1],11 nM
same,potency estimated from few doses,BCR; [1],781 nM
same,potency estimated from few doses,MAPK10; [1],60.1 nM
same,potency estimated from few doses,MAPK9; [1],220 nM
same,potency estimated from few doses,PRKAG2; [1],587 nM
same,potency estimated from few doses,RPS6KA4; [1],427 nM
same,potency estimated from few doses,STK4; [1],675 nM
same,potency estimated from few doses,TNK1; [1],7.93 nM
same,potency estimated from few doses,TNK2; [1],731 nM
Fc1ccc(-c2c(-c3ccncc3)[nH]c3cccnc23)cc1 [RO1153853-000],potency estimated from few doses,"CSNK1D; compound concentrations: 100 nM and 1000 nM (sheet 'Samples'), CATDS: 0.18196610661617901",99.4 nM
same,potency estimated from few doses,"MAPK9; compound concentrations: 100 nM and 1000 nM (sheet 'Samples'), CATDS: 7.2614011783570201E-2",541 nM
NCCNS(=O)(=O)c1ccc(-c2ccnc3[nH]ccc23)cc1 [GSK977617A],potency estimated from few doses,BCR; [1],244 nM
same,potency estimated from few doses,CAMKK2; [1],1970 nM
same,potency estimated from few doses,CHEK1; [1],2250 nM
same,potency estimated from few doses,EPHA4; [1],287 nM
same,potency estimated from few doses,EPHA5; [1],267 nM
same,potency estimated from few doses,EPHB2; [1],189 nM
same,potency estimated from few doses,EPHB4; [1],171 nM
same,potency estimated from few doses,PRKACA,361 nM
same,potency estimated from few doses,PRKACB; [1],571 nM
same,potency estimated from few doses,RPS6KA4; [1],588 nM
same,potency estimated from few doses,TNK1; [1],181 nM
same,potency estimated from few doses,TNK2; [1],233 nM
Cc1ccc2c(-c3ccncc3)c(-c3ccc(F)cc3)nn2c1.Cl [GW461484A],potency estimated from few doses,BCR; [1],545 nM
same,potency estimated from few doses,CAMKK2; [1],1180 nM
same,potency estimated from few doses,CHEK1; [1],1870 nM
same,potency estimated from few doses,CSNK1D; [1],125 nM
same,potency estimated from few doses,EPHA4; [1],550 nM
same,potency estimated from few doses,EPHA5; [1],429 nM
same,potency estimated from few doses,EPHB2; [1],341 nM
same,potency estimated from few doses,EPHB4; [1],275 nM
same,potency estimated from few doses,PRKACA,1900 nM
same,potency estimated from few doses,PRKAG2; [1],417 nM
same,potency estimated from few doses,TNK1; [1],280 nM
same,potency estimated from few doses,TNK2; [1],328 nM
Cc1cccc(-c2nc(Nc3ccncc3)c3sccc3n2)n1 [GW869641X],potency estimated from few doses,CSNK1D; [1],185 nM
same,potency estimated from few doses,MAPK10; [1],1140 nM
CN(c1ccc(NC(=O)N2CCN(CCCN3CCOCC3)CC2)cc1)c1ccnc(Nc2ccc(CS(C)(=O)=O)cc2)n1.Cl [GW830899A],potency estimated from few doses,"AURKA; compound concentrations: 100 nM and 1000 nM (sheet 'Samples'), CATDS: 2.4317426688995499E-2",955 nM
same,potency estimated from few doses,"CAMKK2; compound concentrations: 100 nM and 1000 nM (sheet 'Samples'), CATDS: 1.7762622720353199E-2",2190 nM
same,potency estimated from few doses,"EPHA4; compound concentrations: 100 nM and 1000 nM (sheet 'Samples'), CATDS: 2.15154621578117E-2",1270 nM
same,potency estimated from few doses,"EPHA5; compound concentrations: 100 nM and 1000 nM (sheet 'Samples'), CATDS: 2.2767251891404602E-2",1110 nM
same,potency estimated from few doses,"MARK3; compound concentrations: 100 nM and 1000 nM (sheet 'Samples'), CATDS: 1.9647586530532599E-2",1610 nM
same,potency estimated from few doses,"PRKACB; compound concentrations: 100 nM and 1000 nM (sheet 'Samples'), CATDS: 1.9426092751651199E-2",1660 nM
same,potency estimated from few doses,"TNK2; compound concentrations: 100 nM and 1000 nM (sheet 'Samples'), CATDS: 3.2652944878228798E-2",544 nM
COc1ccc(Nc2ncc(C#N)c(Nc3ccccc3C(N)=O)n2)cc1N1CCN(C)CC1.Cl [GSK1558669A],potency estimated from few doses,"AURKA; compound concentrations: 100 nM and 1000 nM (sheet 'Samples'), CATDS: 3.9666626948294099E-2",12 nM
same,potency estimated from few doses,"BCR; compound concentrations: 100 nM and 1000 nM (sheet 'Samples'), CATDS: 1.27803345453226E-2",96.9 nM
same,potency estimated from few doses,"CAMKK2; compound concentrations: 100 nM and 1000 nM (sheet 'Samples'), CATDS: 6.1789819356504504E-3",1430 nM
same,potency estimated from few doses,CDK16,1270 nM
same,potency estimated from few doses,"CHEK1; compound concentrations: 100 nM and 1000 nM (sheet 'Samples'), CATDS: 1.1194862883684801E-2",137 nM
same,potency estimated from few doses,"MAPK10; compound concentrations: 100 nM and 1000 nM (sheet 'Samples'), CATDS: 6.8664179629566802E-3",783 nM
same,potency estimated from few doses,"MAPK9; compound concentrations: 100 nM and 1000 nM (sheet 'Samples'), CATDS: 7.8754696697006001E-3",427 nM
same,potency estimated from few doses,"MARK3; compound concentrations: 100 nM and 1000 nM (sheet 'Samples'), CATDS: 1.02819135302623E-2",174 nM
same,potency estimated from few doses,"PRKAG2; compound concentrations: 100 nM and 1000 nM (sheet 'Samples'), CATDS: 1.3647831185805001E-2",82.8 nM
same,potency estimated from few doses,"RPS6KA4; compound concentrations: 100 nM and 1000 nM (sheet 'Samples'), CATDS: 8.4346807860121598E-3",330 nM
same,potency estimated from few doses,"STK4; compound concentrations: 100 nM and 1000 nM (sheet 'Samples'), CATDS: 6.7227641521754398E-3",872 nM
same,potency estimated from few doses,"TNK1; compound concentrations: 100 nM and 1000 nM (sheet 'Samples'), CATDS: 3.9834731570335402E-2",11.9 nM
CC(C)N1CCC(n2cnc(-c3ccc(F)cc3)c2-c2ccnc(N)n2)CC1 [SB-223132],potency estimated from few doses,AURKA; [1],931 nM
same,potency estimated from few doses,BCR; [1],660 nM
same,potency estimated from few doses,CAMKK2; [1],940 nM
same,potency estimated from few doses,CHEK1; [1],1740 nM
same,potency estimated from few doses,CSNK1D; [1],25.1 nM
same,potency estimated from few doses,EPHA4; [1],692 nM
same,potency estimated from few doses,EPHA5; [1],545 nM
same,potency estimated from few doses,EPHB2; [1],385 nM
same,potency estimated from few doses,EPHB4; [1],314 nM
same,potency estimated from few doses,MAPK10; [1],1330 nM
same,potency estimated from few doses,MARK3; [1],1770 nM
same,potency estimated from few doses,PRKACA,1710 nM
same,potency estimated from few doses,PRKAG2; [1],1040 nM
same,potency estimated from few doses,TNK2; [1],374 nM
O=C1NC(=O)C(N2CCc3ccccc32)=C1c1ccccc1Cl [SB-373598],potency estimated from few doses,AURKA; [1],295 nM
same,potency estimated from few doses,BCR; [1],243 nM
same,potency estimated from few doses,CAMKK2; [1],588 nM
same,potency estimated from few doses,CHEK1; [1],999 nM
same,potency estimated from few doses,EPHA4; [1],387 nM
same,potency estimated from few doses,EPHA5; [1],276 nM
same,potency estimated from few doses,EPHB2; [1],110 nM
same,potency estimated from few doses,EPHB4; [1],129 nM
same,potency estimated from few doses,MARK3; [1],1280 nM
same,potency estimated from few doses,PRKACB; [1],1480 nM
same,potency estimated from few doses,PRKAG2; [1],1390 nM
same,potency estimated from few doses,RPS6KA4; [1],1220 nM
same,potency estimated from few doses,TNK1; [1],31.3 nM
same,potency estimated from few doses,TNK2; [1],108 nM
Clc1cc(Cl)cc(Nc2ccnc(Nc3cc(Cl)cc(Cl)c3)n2)c1 [GSK175726A],potency estimated from few doses,"AURKA; compound concentrations: 100 nM and 1000 nM (sheet 'Samples'), CATDS: 1.16998692507499E-2",470 nM
same,potency estimated from few doses,"BCR; compound concentrations: 100 nM and 1000 nM (sheet 'Samples'), CATDS: 1.5030836072921499E-2",242 nM
same,potency estimated from few doses,"CAMKK2; compound concentrations: 100 nM and 1000 nM (sheet 'Samples'), CATDS: 8.7749844490250094E-3",1420 nM
same,potency estimated from few doses,"CHEK1; compound concentrations: 100 nM and 1000 nM (sheet 'Samples'), CATDS: 9.2936135533363204E-3",1080 nM
same,potency estimated from few doses,"EPHA4; compound concentrations: 100 nM and 1000 nM (sheet 'Samples'), CATDS: 2.4571343446097599E-2",91.5 nM
same,potency estimated from few doses,"EPHA5; compound concentrations: 100 nM and 1000 nM (sheet 'Samples'), CATDS: 1.7966956970046102E-2",164 nM
same,potency estimated from few doses,"EPHB2; compound concentrations: 100 nM and 1000 nM (sheet 'Samples'), CATDS: 1.9895433949459099E-2",134 nM
same,potency estimated from few doses,"EPHB4; compound concentrations: 100 nM and 1000 nM (sheet 'Samples'), CATDS: 2.29851767560591E-2",103 nM
same,potency estimated from few doses,"PRKAG2; compound concentrations: 100 nM and 1000 nM (sheet 'Samples'), CATDS: 2.5465407694982199E-2",86.1 nM
same,potency estimated from few doses,"RPS6KA4; compound concentrations: 100 nM and 1000 nM (sheet 'Samples'), CATDS: 8.4689848583526291E-3",1720 nM
same,potency estimated from few doses,"TNK1; compound concentrations: 100 nM and 1000 nM (sheet 'Samples'), CATDS: 5.9656473094293803E-2",24.9 nM
same,potency estimated from few doses,"TNK2; compound concentrations: 100 nM and 1000 nM (sheet 'Samples'), CATDS: 2.7223225317324601E-2",77.1 nM
